Assay outcomes deposited in PubChem BioAssay by The Scripps Research Institute Molecular Screening Center.
hcDAF12 agonist: H. contortus DAF-12 nuclear receptor activators, primary screen, cell-based, luminescence, HEK293, lit1-tk-luc reporter; HEK293 hcDAF-12 lit1-tk-luc reporter; 0% DMSO, 100% Δ7-dafachronic acid; activation, % at 6.8 µM; 370,000 compounds, 1.4% hits; AID 652067, 2013;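 active = activation above the mean of all tested compounds plus 3 SD, cut at about 5.5% in these data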;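 also: 100% = response to 3 µM Δ7-dafachronic acid high control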
DAX1 inh-1: DAX1 (NR0B1) inhibitors on StAR promoter, primary screen, cell-based, luminescence, SF-1 (NR5A1), full-length DAX-1; HEK293T StAR-luciferase reporter, SF-1/DAX-1 repression relief; inhibition, % at 6.8 µM; 370,000 compounds, 1.1% hits; AID 652010, 2013;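 active = inhibition above the mean over all tested compounds plus 3 SD, cut at about 3.6% in these data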;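 also: 0% = DAX-1 cells with DMSO and 100% = cells lacking DAX-1 with DMSO; higher inhibition means more luminescence from relief of DAX-1 repression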
AHR activator: AHR activators, primary screen, cell-based, luminescence, luciferase reporter, human; Aryl hydrocarbon receptor (Homo sapiens), P35869; AHR-responsive luciferase reporter cells; activation, % at 5 µM; 320,000 compounds, 2.5% hits; AID 2796, 2010; in the data active = activation above about 47%;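 also: 0% = vehicle wells and 100% = reference agonist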
ssDAF-12 act: S. stercoralis DAF-12 nuclear receptor activators, primary screen, cell-based, luminescence, HEK293, GRIP1 co-expression, lit1-tk-luc. Nuclear hormone receptor DAF-12 (Strongyloides stercoralis). HEK293 ssDAF-12/GRIP1 lit1-tk-luc reporter; % of 3 µM dafachronic acid response. activation, % at 6.8 µM. 370,000 compounds, 1% hits. AID 652126, 2013;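 active = activation above the mean over all tested compounds plus 3 SD, cut at about 0.9% in these data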;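 also: 0% = DMSO-only wells and 100% = 3 µM delta7-dafachronic acid wells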
hgDAF12 agonist: H. glycines DAF-12 receptor agonists, primary screen, cell-based, luminescence, HEK293, GAL4 fusion, UAS-luciferase | AID 687014, 2013 | 370,000 compounds, 1.8% hits | HEK293 GAL4-hgDAF12 UAS-luciferase reporter, agonist luminescence; normalized to butyrate control | Nuclear hormone receptor DAF-12 (Heterodera glycines), GAL4 fusion | activation, % at 6.8 µM;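 active = activation above a cutoff set at the mean of all screened compounds plus 3 SD, cut at about 10% in these data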;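 also: 0% = DMSO wells and 100% = sodium butyrate wells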
DAX1 inh-2: DAX1 (NR0B1) inhibitors, primary screen, cell-based, HEK293, Gal4-DAX1, luciferase luminescence; inhibition, % at 6.75 µM; Nuclear receptor subfamily 0 group B member 1 (Homo sapiens), P51843; 340,000 compounds, 0.99% hits; HEK293 Gal4-DAX1 luciferase reporter;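 active = inhibition above the mean over all tested compounds plus 3 SD, cut at about 4.2% in these data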;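 also: 0% = DAX1-transfected cells with DMSO and 100% = empty-vector control cells with DMSO; inhibition shows as a rise in luminescence from relieved DAX1 repression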
Target sequence (P51843 207-470 limits assumed): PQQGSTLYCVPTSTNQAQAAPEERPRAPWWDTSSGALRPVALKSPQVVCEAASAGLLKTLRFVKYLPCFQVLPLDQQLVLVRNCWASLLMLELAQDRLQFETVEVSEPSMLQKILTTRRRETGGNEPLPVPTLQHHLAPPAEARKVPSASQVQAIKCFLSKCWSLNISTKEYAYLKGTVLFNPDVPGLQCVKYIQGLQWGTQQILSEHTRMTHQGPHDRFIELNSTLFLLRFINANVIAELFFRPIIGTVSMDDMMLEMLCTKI
* = called active by the depositor. Rows were chosen to be rich in hits. Some 5.7% of all compounds tested hit in one or more screens of this group.

How did CCCc1cc(-c2ccc3c(c2)COc2c4ccccc4nn2-3)on1 do in these assays?
hcDAF12 agonist: 3; DAX1 inh-1: 2; AHR activator: -1; ssDAF-12 act: 0; hgDAF12 agonist: 9; DAX1 inh-2: 4

Results for CC(=O)c1ccc(-c2[nH]c3ccccc3c2CCN2C(=O)c3ccccc3C2=O)cc1 ?
hcDAF12 agonist: 0; DAX1 inh-1: -1; ssDAF-12 act: 0; hgDAF12 agonist: -4; DAX1 inh-2: -3

How did COc1cc(F)cc(-c2ccc3c(c2)c(-c2cccs2)c(-c2cc(OC)cc(OC)c2)n3C)c1 do in these assays?
hcDAF12 agonist: -3; DAX1 inh-1: 0; AHR activator: 1; ssDAF-12 act: -1; hgDAF12 agonist: 0; DAX1 inh-2: 0

Results for Cc1ccc2cc(F)c(F)c(F)c2n1 ?
hcDAF12 agonist: 2; DAX1 inh-1: 1; ssDAF-12 act: 1.5*; hgDAF12 agonist: 7

Results for COC(=O)C(C)NC(=O)c1ccc(C(C)(C)C)cc1 (centres undefined) ?
hcDAF12 agonist: 0; DAX1 inh-1: 1; AHR activator: 1; ssDAF-12 act: 0; hgDAF12 agonist: 6; DAX1 inh-2: 1

How did C[C@H]1COc2cccc(N3CCCC3)c2S(=O)(=O)N1 do in these assays?
hcDAF12 agonist: -1; DAX1 inh-1: 1; ssDAF-12 act: -1; hgDAF12 agonist: -1

What do the screens show for `Cc1ccc2nc(SCC(=O)Nc3ccc4c(c3)OCCO4)[nH]c2c1`?
hcDAF12 agonist: -2; DAX1 inh-1: -1; AHR activator: 22; ssDAF-12 act: -1; hgDAF12 agonist: 1; DAX1 inh-2: -1

Results for COc1ccc(-n2c(=S)[nH]c(=O)c3cccnc32)cc1 ?
hcDAF12 agonist: 0; DAX1 inh-1: 0; AHR activator: -5; ssDAF-12 act: -1; hgDAF12 agonist: 0; DAX1 inh-2: 7.2*

How did O=C(O)/C=C/C(=O)Nc1ccc(-n2ccc(C(F)(F)F)n2)cc1 do in these assays?
hcDAF12 agonist: -1; DAX1 inh-1: -1; AHR activator: -3; ssDAF-12 act: -1; hgDAF12 agonist: -2; DAX1 inh-2: 0

What do the screens show for `COc1ccc(C(=O)Nc2cc(OC)cc(OC)c2)cc1`?
hcDAF12 agonist: 3; DAX1 inh-1: 4; AHR activator: 57*; ssDAF-12 act: -1; hgDAF12 agonist: 10; DAX1 inh-2: 1

Results for Cc1cccc(-c2noc(-c3ccno3)n2)c1 ?
hcDAF12 agonist: 1; DAX1 inh-1: 0; AHR activator: -2; ssDAF-12 act: -1; hgDAF12 agonist: 1; DAX1 inh-2: 4.9*

How did O=S(=O)([N-]c1nc2ccccc2nc1-[n+]1ccccc1)c1ccccc1 do in these assays?
hcDAF12 agonist: -2; DAX1 inh-1: 0; AHR activator: 6; ssDAF-12 act: -1; hgDAF12 agonist: 0; DAX1 inh-2: 0

What do the screens show for `CCOC(=O)c1c(NC(=O)Cn2nnc3ccccc32)sc2c1CCC(C)C2` (centres undefined)?
hcDAF12 agonist: 1; DAX1 inh-1: -1; AHR activator: 63*; ssDAF-12 act: -1; hgDAF12 agonist: 1; DAX1 inh-2: 0

Results for Cc1ccc2nc(SC(C)C(=O)NC3CCCC3)[nH]c2c1 (centres undefined) ?
hcDAF12 agonist: -2; DAX1 inh-1: -1; AHR activator: 49*; ssDAF-12 act: -1; hgDAF12 agonist: -5; DAX1 inh-2: -2

Results for CC(/C=N/Nc1ncc(C)c(=O)[nH]1)=C\c1ccccc1 ?
hcDAF12 agonist: 1; DAX1 inh-1: 0; AHR activator: 61*; ssDAF-12 act: -2; hgDAF12 agonist: 6; DAX1 inh-2: 0

Results for CCCNC(=O)CC(NS(=O)(=O)c1ccc(OC)cc1)c1ccco1 (centres undefined) ?
hcDAF12 agonist: 1; DAX1 inh-1: 0; AHR activator: 1; ssDAF-12 act: -1; hgDAF12 agonist: 2; DAX1 inh-2: 0

Results for CCCSCCCNC(=O)c1ccc(NC(=O)C2=CSCCO2)cc1 ?
hcDAF12 agonist: 4; DAX1 inh-1: 0; AHR activator: 1; ssDAF-12 act: -1; hgDAF12 agonist: 0; DAX1 inh-2: 0

How did CCc1ccccc1NC(=O)C1CCN(C(=O)c2cccs2)CC1 do in these assays?
hcDAF12 agonist: 3; DAX1 inh-1: 0; AHR activator: -3; ssDAF-12 act: -2; hgDAF12 agonist: 1; DAX1 inh-2: 4.4*

What do the screens show for `O=C(NC1CCCCC1)c1cc(C(=O)c2ccccc2Br)c[nH]1`?
hcDAF12 agonist: -2; DAX1 inh-1: 0; AHR activator: -1; ssDAF-12 act: -2; hgDAF12 agonist: -2; DAX1 inh-2: 6.4*

How did Cc1cc(NS(=O)(=O)c2ccc(NS(=O)(=O)c3ccc(CC(C)C)cc3)cc2)nc(C)n1 do in these assays?
hcDAF12 agonist: -1; DAX1 inh-1: 0; AHR activator: -1; ssDAF-12 act: -1; hgDAF12 agonist: -1; DAX1 inh-2: 5.8*

What do the screens show for `Cc1nn(C)c(C(=O)Nc2ccc3c(c2)OCO3)c1[N+](=O)[O-]`?
hcDAF12 agonist: 3; DAX1 inh-1: 1; ssDAF-12 act: 0; hgDAF12 agonist: 0; DAX1 inh-2: 2

How did Cn1c(SCC(=O)NC2CCCC2)nnc1-c1ccccn1 do in these assays?
hcDAF12 agonist: 0; DAX1 inh-1: 2; AHR activator: -1; ssDAF-12 act: -1; hgDAF12 agonist: 2; DAX1 inh-2: 0

Results for CCN(CC)S(=O)(=O)c1ccc(C)c(NC(=O)/C=C/c2cccs2)c1 ?
hcDAF12 agonist: 0; DAX1 inh-1: -1; AHR activator: 8; ssDAF-12 act: -1; hgDAF12 agonist: -4; DAX1 inh-2: -2

How did O=C(NCc1cccnc1)c1nn2cccnc2c1Cl do in these assays?
hcDAF12 agonist: 1; DAX1 inh-1: 1; AHR activator: 14; ssDAF-12 act: -1; hgDAF12 agonist: 1; DAX1 inh-2: 5.0*
